The record followed here is PubChem BioAssay (Tox21).

Results filed as inconclusive are left out. Entries that show only a call come without a potency. Calls of active or inactive are those of the source. Calls follow the shape of the dose curve; as a rule, active = well fitted cell-killing curve with a large enough effect in the repeat runs; inconclusive = weak or mixed curves; inactive = no such curve, though single readings can be large or run the other way.
Potency is read from the fitted curve at half-maximal effect.

The nature of this test: qHTS assay for identifying genotoxic compounds that show differential cytotoxicity against isogenic chicken DT40 cell lines with known DNA damage response pathways - Rad54/Ku70 mutant cell line (AID 743015). Also: nearly all actives have a fitted effect of over 60% in size. As to conditions: DT40 Rad54/Ku70 mutant viability, CellTiter-Glo, 40 h; series mostly up to 66.8 µM. From the text:
National Center for Advancing Translational Sciences [NCATS]
NIH Chemical Genomics Center [NCGC]
U.S. Environmental Protection Agency [EPA]
National Institutes of Environmental Health Sciences [NIEHS]
National Toxicology Program [NTP]
U.S. Food and Drug Administration [FDA]
DNA repair pathways play a critical role in cellular homeostasis by repairing DNA damage induced by endogenous processes and xenobiotics. Isogenic chicken DT40 cell lines deficient in different DNA repair pathways can be used to identify genotoxic compounds and aid in characterizing the nature of the DNA damage induced. Two DNA repair-deficient cell lines with disrupted genes, Rad54/Ku70 or Rev3, were used to screen the Tox21 10K compound library. Possible genotoxicity was based on the presence of a significant increase in cytotoxicity in one or more of the DNA repair-deficient cell lines compared to that observed in the parental DNA repair-proficient cell line. CellTiter Glo viability assay (Promega, Madison, WI) was used to measure cell viability in these cells after compound treatment. This assay includes the data from the Rad54/Ku70 mutant cell line.
Tox21 Assay Protocol Summary:
300 DT40 mutant cells in 5 uL/well were dispensed into white, solid-bottom 1536-well plates using a Multidrop Combi (ThermoFisher Scientific, Waltham, MA) dispenser. After the assay plates were incubated at 37 C/5% CO2 for approximately 0.5 hour, 23 nL of compounds dissolved in DMSO, positive controls or DMSO only was transferred into the assay plate by a pintool work station (Kalypsys, San Diego, CA). The assay plates were incubated at 37 C/5% CO2 for 40 hours. After 5 uL per well of CellTiter-Glo reagent was added into each well of the assay plates, the plates were incubated for 30 min at room temperature and the luminescence intensity of the plates was measured using a ViewLux (PerkinElmer, Shelton, CT) plate reader.
On the technique in general: Quantitative high-throughput screening tests each substance at several concentrations.
As to `CN1C(=O)COc2c(C(=O)NC3CN4CCC3CC4)cc(Cl)cc21` (stereo not given), the Potency result is “inactive”.
As to `C#CC(C)(C)O`, the Potency result is “inactive”.
For the molecule `N#CC(Br)(Br)C(N)=O`, the Potency was 61.1 µM (active).
On to `CCCN1CCC[C@@H]2Cc3[nH]ncc3C[C@H]21`, for which the Potency entry was “inactive”.
The result for `CCSC(=O)Cl` reads “inactive”; that for `C[N+]1(C)CCCCC1`, “inactive”; that for `CCNP(=S)(OC)O/C(C)=C/C(=O)OC(C)C` (stereo not given), 54.5 µM (active).
Regarding `O=C(Cl)C(Cl)Cl`, the Potency entry was “inactive”.
Consider `CCOC(=O)Nc1cccc(OC(=O)Nc2ccccc2)c1`, for which the Potency entry is “inactive”.
The result for `N#CN` reads “inactive”.
Turning to `Cc1ccc(S(=O)(=O)N[C@@H](CCCCN)C(=O)CCl)cc1`, the Potency is 10.6 µM (active).
For `CN(C)C1CCCCC1`, the Potency entry was “inactive”.
Take `C=C(Cl)CCl`: the Potency entry was “inactive”.
As to `COC(=O)[C@@H](N)CCCN/C(N)=N/[N+](=O)[O-]`, the Potency result is “inactive”.
With `CCOC1Oc2ccc(OS(C)(=O)=O)cc2C1(C)C` (stereo not given) the figure was 54 µM (active); with `CCN(CC)CCOC(=O)C(O)(c1ccccc1)c1ccccc1`, “inactive”; with `Oc1ccc(Cc2ccc(O)cc2)cc1`, “inactive”.
Regarding `CS(=O)(=O)Cl`, the Potency entry was “inactive”.
As for `O=C(O)C(Br)(Br)Br`, the Potency result was “inactive”.
With `COc1ccccc1OC` the entry was “inactive”; with `CCCCS(=O)(=O)Cl`, “inactive”; with `CC(=O)OCC1=C(C(=O)O)N2C(=O)[C@@H](N)[C@H]2SC1`, “inactive”.
For `Cc1ccc2c(c1)C1CN(C)CCC1N2` (stereo not given), the Potency entry is “inactive”.
Regarding `CCc1cc(OC)c(C[C@H](C)N)cc1OC`, the Potency was 63.7 µM (active).
The result for `Cc1ccc(-c2nc3ccc(C)cn3c2CC(=O)N(C)C)cc1` reads “inactive”.
The result for `CCC(C(N)=O)N1CCCC1=O` (stereo not given) reads “inactive”; that for `CCC(=O)c1ccc(Cl)cc1`, “inactive”; that for `C/C=C/CC#N`, “inactive”.
The result for `O=C(O)C(Cl)Br` (stereo not given) reads “inactive”.
Consider `O=P(O)(O)c1ccccc1`, for which the Potency entry was “inactive”.
As to `CC(C)NCC(O)c1ccc([N+](=O)[O-])cc1` (stereo not given), the Potency result was “inactive”.
Take `CN(C)CCN(C)C`: the Potency entry was “inactive”.
With `ClCOCCl`, the Potency result is “inactive”.
In the case of `CN1COCN(Cc2cnc(Cl)s2)/C1=N\[N+](=O)[O-]`, the Potency result was “inactive”.
`CCOC(=O)C(SP(=S)(OC)OC)c1ccccc1` (stereo not given): the Potency result is “inactive”.
As to `C(COCC1CO1)OCC1CO1` (stereo not given), the Potency was 8.63 µM (active).
In the case of `ClC1=C(Cl)C2(Cl)C(CBr)CC1(Cl)C2(Cl)Cl` (stereo not given), the Potency is 30.6 µM (active).
Take `Cc1cccc2sc3nncn3c12`: the Potency result was “inactive”.
Regarding `CC(Cl)(Cl)Cl`, the Potency entry was “inactive”.
The result for `CCN(CCO)CCn1c(Cc2ccccc2)nc2c1c(=O)n(C)c(=O)n2C` reads “inactive”.
